Each structure is given as a SMILES string. About 83,000 compounds went through this panel and 20% of them were active in at least one assay; those are over-represented in the sample as a whole.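 Plates (96-well) were seeded with cells, treated with compound at one concentration, and incubated for 48 hours before percent growth was determined.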 Unmarked numbers belong to inactive results. Active and inactive are the calls of the source. How the source made its calls: active means growth percent below 10; inactive means the rest.

This experiment relates to SF-295 CNS. The experiment can be described thus: NCI-60 one-dose screen, 48 h (100 = growth as untreated, 0 = no growth, -100 = all killed). The note with it: 10 µM unless noted.
As for `CC(C)CCC1(CCCl)C(=O)NC(=O)NC1=O`, the growth was 96.2%. As to `C[C@@]1(CCCCCCCCCc2ccc(O)cc2)C[C@]2(C)OC(=O)C[C@@H]2OO1`, the growth was 91.9%. Regarding `COC(=O)[C@@H](C)C[C@H](Cc1ccccc1)NC(=O)c1nc([C@@H](C[C@H](C(C)C)N(C)C(=O)[C@@H](NC(=O)[C@H]2CCCN2C)C(C)C)OC(C)=O)sc1C`, the growth is 10.6%. As for `CCOP(=O)(NC[C@H]1O[C@](O)(CO)[C@@H](O)[C@@H]1O)OCC`, the growth was 104%. In the case of `O=C1CN=C(c2ccc(Cl)cc2)c2sccc2N1`, the growth is 96.5%. Take `COP(=O)(OC)C(O)c1ccc(Cl)cc1` (centres undefined): the growth was 100%. Then `CNC(=O)Oc1ccc(N(C)C)cc1C(C)C`, with 118%; and `CO[C@H](C(=O)O)[C@@H]1Cc2cc3cc(OC4CC(OC5CC(O)C(O)C(C)O5)C(O)C(C)O4)c(C)c(O)c3c(O)c2C(=O)[C@H]1OC1CC(OC2CC(OC3CC(C)(O)C(O)C(C)O3)C(O)C(C)O2)C(O)C(C)O1` (some centres undefined), with 11.2%.

As for `CCOC(=O)N[C@H]1CCc2c(Br)c(OC)c(OC)c(OC)c2-c2ccc(SC)c(=O)cc21`, the growth is 10.8%. As for `Cc1cnc(/C=C/C(=O)O)cc1-c1cc2c(cc1C)C(C)(C)CCC2(C)C`, the growth is 86.1%. With `CC1=C(CNO)C2=C(C)C3(CC3)[C@@](C)(O)C(=O)C2=C1`, the growth is -4.83% (active). Regarding `CC12CC=CCC1CCC1C2CCC2(C)C(c3ccc(=O)oc3)CCC12O` (centres undefined), the growth is -36.7% (active).

With `Fc1c[c-]c(-c2ccccn2)c(F)c1.[CH3-].[Pt+2].c1ccc([PH+](c2ccccc2)c2ccccn2)cc1`, the growth is 5.67% (active). As for `CN[C@@]1(c2ccccc2Cl)CCCC[C@@H]1NCC1CCCO1` (some centres undefined), the growth was 98.2%. Then `CC(C)=CC1C(C(=O)OCc2cccc(Oc3ccccc3)c2)C1(C)C` (centres undefined), with 90.3%; and `CCCCCCCC[n+]1ccc2ccccc2c1`, with 67%. Consider `COC(=O)[C@@H](C)C[C@H](Cc1ccccc1)NC(=O)c1csc([C@@H](C[C@H](C(C)C)N(C)C(=O)C2(NC(=O)[C@H]3CCCCN3C)CC2)OC(C)=O)n1`, for which the growth was 4.29% (active).

In the case of `CC(=O)c1ccc(C(=O)NCC2CCC3(CC2)OOC2(CCCCC2)OO3)cc1`, the growth is 94.9%. For `COC(=O)[C@@H](C[C@H](Cc1ccccc1)NC(=O)c1csc([C@@H](C[C@H](C(C)C)N(C)C(=O)[C@@H](NC(=O)[C@H]2CCCCN2C)C(C)C)OC(C)=O)n1)NC(=O)OCc1ccccc1`, the growth was 3.92% [9.5 µM] (active).

The values above are taken from PubChem BioAssay (NCI).
